Rows were chosen to be rich in hits. Some 3.1% of all compounds tested hit in one or more screens of this group.
HSF1 inhib: HSF1 inhibition; activity change, negative = inhibition, % at 7.5 µM (by protocol); AID 2098; 0.77% of 300,000 active; NIH3T3-HGL HSE-luciferase, MG132-induced, luminescence 8 h; hits give low values;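 active means more than half of replicate wells show activity change below -50%, luminescence cut by over half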;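 further: luciferase reports HSF-1 transcriptional activity via heat shock element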
HSF-1 act: increases HSF-1 driven luciferase reporter signal; NIH3T3-HGL HSF-1 luciferase reporter, MG132, 8 h; 100% = twice DMSO control signal; activation, % at 9 µM; 1.7% of 300,000 active;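 active means mean replicate activation of at least 50% with a set share of replicates each reaching 50%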
ARNT TACC3 PPI: disrupts binding between human ARNT and TACC3; Q9Y6A5; AlphaScreen His-ARNT PAS-B/GST-TACC3 binding, luminescence; TACC3 fragment carries E629A point mutation; inhibition, % at 9.99 µM; 0.66% of 390,000 active;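 active means mean inhibition of replicates at least 50% and at least half of replicates each reaching 50%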
HSP90 inh: inhibitors of HSP90 luciferase refolding in rabbit reticulocyte lysate. inhibition, % at 5.6 µM. AID 1789. 0.91% of 290,000 active. luciferase refolding luminescence, 3 h;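 active means inhibition above the screen-wide mean plus 3 SD, computed separately per campaign, cut at about 16% in these data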;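 further: inhibitors lower the luminescence because luciferase stays unfolded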
HIF activator: HIF pathway transcriptional activation; AID 1910; U2OS HRE-luciferase reporter, luminescence; normalized: DMSO 0%, desferrioxamine 100%; 0.32% of 300,000 active; activation, % at 7.5 µM (by protocol);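 active means mean activation of at least 10% of the iron chelator positive control signal, with at least half of replicates also reaching 10%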
Hits are given with their value.

What do the screens show for `Cc1cc2c(cc1S(=O)(=O)N1CCN(c3ccccc3F)CC1)OCC(=O)N2`?
HSF1 inhib: inactive; HSF-1 act: inactive; ARNT TACC3 PPI: 15.2; HSP90 inh: inactive; HIF activator: inactive

What do the screens show for `O=C(C1=NN[C@@H]2C(=O)N(c3cccc(C(F)(F)F)c3)C(=O)[C@H]12)C(c1ccccc1)c1ccccc1`?
HSF1 inhib: inactive; HSF-1 act: inactive; ARNT TACC3 PPI: inactive; HSP90 inh: inactive; HIF activator: 57

Results for CN1CCN(S(=O)(=O)c2cccc(C(=O)NCCC3=CCCCC3)c2)CC1 ?
HSF1 inhib: -76; HSF-1 act: inactive; ARNT TACC3 PPI: inactive; HIF activator: inactive

What do the screens show for `O=C(C1CCOCC1)N1C[C@@H]2[C@H](c3ccccc31)[C@H](CO)N2Cc1ccccc1`?
ARNT TACC3 PPI: inactive

What do the screens show for `CS(=O)(=O)c1ccc(-c2nnc(NC(=O)c3ccc(S(=O)(=O)N4CCCC4)cc3)o2)cc1`?
HSF1 inhib: inactive; HSF-1 act: inactive; ARNT TACC3 PPI: inactive; HIF activator: inactive

What do the screens show for `COc1cc2c(cc1OC)CN(c1ccc3ccccc3n1)CC2`?
HSF1 inhib: inactive; HSF-1 act: inactive; ARNT TACC3 PPI: inactive; HSP90 inh: inactive; HIF activator: inactive

Results for Cc1cc(-c2c(C)[nH]n(-c3ccc(Cl)cc3)c2=O)n[nH]1 ?
HSF1 inhib: inactive; HSF-1 act: inactive; ARNT TACC3 PPI: 57; HSP90 inh: inactive; HIF activator: inactive

Results for COc1ccc(/C(C)=N/NC(=S)NCCc2ccccc2)c(O)c1 ?
HSF1 inhib: inactive; HSF-1 act: 53; ARNT TACC3 PPI: inactive; HSP90 inh: inactive; HIF activator: inactive

What do the screens show for `O=C(CN1C(=O)CCC1=O)Nc1nc(-c2ccc3ccccc3c2)cs1`?
HSF1 inhib: inactive; HSF-1 act: inactive; ARNT TACC3 PPI: inactive; HSP90 inh: inactive; HIF activator: inactive

How did COc1cc(/C=C/C(=O)O)cc(S(=O)(=O)Nc2ccc(F)cc2)c1OC do in these assays?
HSF1 inhib: inactive; HSF-1 act: inactive; ARNT TACC3 PPI: inactive; HSP90 inh: inactive; HIF activator: inactive

How did CCc1ccc(N2C(=O)CN(Cc3ccccc3)C2=S)cc1 do in these assays?
HSF1 inhib: inactive; HSF-1 act: inactive; ARNT TACC3 PPI: inactive; HSP90 inh: inactive; HIF activator: inactive

How did COCC(C)NC(=O)c1ccc2nc(-c3ccccc3)c(-c3ccccc3)nc2c1 (stereo not given) do in these assays?
HSF1 inhib: -81; HSF-1 act: inactive; ARNT TACC3 PPI: inactive; HSP90 inh: inactive; HIF activator: inactive

What do the screens show for `CCOC(=O)c1sc(NC(=O)c2ccccc2)cc1C`?
HSF1 inhib: inactive; HSF-1 act: 55; ARNT TACC3 PPI: inactive; HSP90 inh: inactive; HIF activator: inactive

How did COC(=O)c1cc(-c2ccc(Br)cc2)on1 do in these assays?
HSF1 inhib: inactive; HSF-1 act: inactive; ARNT TACC3 PPI: inactive; HSP90 inh: inactive; HIF activator: inactive

What do the screens show for `O=C(NCc1cccs1)C(=O)c1cn(CC(=O)N2CCOCC2)c2ccccc12`?
HSF1 inhib: inactive; HSF-1 act: inactive; ARNT TACC3 PPI: inactive; HSP90 inh: inactive; HIF activator: inactive

What do the screens show for `Cc1ccccc1Nc1c(-c2ccccn2)nc2ccccn12`?
HSF1 inhib: inactive; HSF-1 act: inactive; ARNT TACC3 PPI: 59; HSP90 inh: inactive; HIF activator: 13

Results for O=C(CNC(=O)[C@@H]1Cc2ccccc2CN1)Nc1ccc2c(c1)OCCO2 ?
HSF1 inhib: -52; HSF-1 act: inactive; ARNT TACC3 PPI: inactive; HSP90 inh: inactive; HIF activator: inactive

What do the screens show for `Cc1ccc2nc(-c3ccccn3)c(Nc3ccccc3C)n2c1`?
HSF1 inhib: inactive; HSF-1 act: inactive; ARNT TACC3 PPI: 64; HSP90 inh: inactive; HIF activator: 22

How did CCOC(=O)C(c1ccccc1)C(Nc1ccc(F)cc1)c1ccccn1 (stereo not given) do in these assays?
HSF1 inhib: inactive; HSF-1 act: inactive; ARNT TACC3 PPI: inactive; HSP90 inh: inactive; HIF activator: inactive

How did CCCN1[C@@H]2c3ccc(-c4cccc(C(=O)N(C)C)c4)c(=O)n3C[C@@H]2[C@@H](CO)[C@@H]1C(=O)NCCOC do in these assays?
ARNT TACC3 PPI: inactive

What do the screens show for `O=C(COc1ccccc1)NNc1nc2c(F)cc(F)cc2s1`?
HSF1 inhib: inactive; HSF-1 act: inactive; ARNT TACC3 PPI: inactive; HSP90 inh: inactive; HIF activator: inactive

How did CCOC(=O)/C=C(/C)N1N=C(c2ccc(OC)cc2)CC1c1cccc([N+](=O)[O-])c1 (stereo not given) do in these assays?
HSF1 inhib: inactive; HSF-1 act: 59.2; ARNT TACC3 PPI: inactive; HSP90 inh: inactive; HIF activator: inactive

Compound activity: PubChem, several laboratories
